{"source": "paper PMC11062922", "about": "(Nature Chemical Biology, 2023)", "design_in_all_cases": "species or system human, MV4-11 + K-562 + COLO205 + SK-N-BE2 + OVCAR-8", "key": {"[1]": {"system": "CLK1", "settings": "read-out: apparent Kd, n = 1"}, "[2]": {"system": "CLK4", "settings": "read-out: apparent Kd, n = 1"}, "[3]": {"system": "CSNK2A1;CSNK2A3", "settings": "read-out: apparent Kd; compound concentrations: 100 nM and 1000 nM (sheet 'Samples'), CATDS: 0.234359592666399; n = 1"}, "[4]": {"system": "CSNK2A2", "settings": "read-out: apparent Kd; compound concentrations: 100 nM and 1000 nM (sheet 'Samples'), CATDS: 0.363288777813424; n = 1"}, "[5]": {"system": "DYRK1A", "settings": "read-out: apparent Kd; compound concentrations: 100 nM and 1000 nM (sheet 'Samples'), CATDS: 0.15776551091334201; n = 1"}, "[6]": {"system": "CDK7", "settings": "read-out: apparent Kd, compound concentrations: 100 nM and 1000 nM (sheet 'Samples'), n = 1"}, "[7]": {"system": "ERCC2", "settings": "read-out: apparent Kd, compound concentrations: 100 nM and 1000 nM (sheet 'Samples'), n = 1"}, "[8]": {"system": "FER", "settings": "read-out: apparent Kd, compound concentrations: 100 nM and 1000 nM (sheet 'Samples'), n = 1"}, "[9]": {"system": "GAK", "settings": "read-out: apparent Kd, n = 1"}, "[10]": {"system": "PIK3CA", "settings": "read-out: apparent Kd; compound concentrations: 100 nM and 1000 nM (sheet 'Samples'), CATDS: 0.31694320747902399; n = 1"}, "[11]": {"system": "TNK1", "settings": "read-out: apparent Kd, n = 1"}, "[12]": {"system": "TNK2", "settings": "read-out: apparent Kd, compound concentrations: 100 nM and 1000 nM (sheet 'Samples'), n = 1"}, "[13]": {"system": "CDK4", "settings": "read-out: apparent Kd; compound concentrations:100 nM and 1000 nM (sheet 'Samples'); n = 1"}, "[14]": {"system": "NNT", "settings": "read-out: apparent Kd; compound concentrations:100 nM and 1000 nM (sheet 'Samples'); n = 1"}, "[15]": {"system": "CIT", "settings": "read-out: apparent Kd; compound concentrations: 100 nM and 1000 nM (sheet 'Samples'), CATDS: 7.9772232901770906E-2; n = 1"}, "[16]": {"system": "CSNK1A1", "settings": "read-out: apparent Kd; compound concentrations: 100 nM and 1000 nM (sheet 'Samples'), CATDS: 5.74682899523659E-2; n = 1"}, "[17]": {"system": "CSNK1D", "settings": "read-out: apparent Kd; compound concentrations: 100 nM and 1000 nM (sheet 'Samples'), CATDS: 0.160108926806518; n = 1"}, "[18]": {"system": "CSNK1E", "settings": "read-out: apparent Kd; compound concentrations: 100 nM and 1000 nM (sheet 'Samples'), CATDS: 0.10532594591196801; n = 1"}, "[19]": {"system": "DDR1", "settings": "read-out: apparent Kd; compound concentrations: 100 nM and 1000 nM (sheet 'Samples'), CATDS: 7.6072029759196497E-2; n = 1"}, "[20]": {"system": "DDR2", "settings": "read-out: apparent Kd; compound concentrations: 100 nM and 1000 nM (sheet 'Samples'), CATDS: 5.6437798094111098E-2; n = 1"}, "[21]": {"system": "MAPK10", "settings": "read-out: apparent Kd, n = 1"}, "[22]": {"system": "MAPK14", "settings": "read-out: apparent Kd; compound concentrations: 100 nM and 1000 nM (sheet 'Samples'), CATDS: 0.14251472882722499; n = 1"}, "[23]": {"system": "MAPK9", "settings": "read-out: apparent Kd, n = 1"}, "[24]": {"system": "MAPKAPK2", "settings": "read-out: apparent Kd; compound concentrations: 100 nM and 1000 nM (sheet 'Samples'), CATDS: 0.17165135235048001; n = 1"}, "[25]": {"system": "NLK", "settings": "read-out: apparent Kd; compound concentrations: 100 nM and 1000 nM (sheet 'Samples'), CATDS: 9.0409575218607804E-2; n = 1"}, "[26]": {"system": "RIPK2", "settings": "read-out: apparent Kd; compound concentrations: 100 nM and 1000 nM (sheet 'Samples'), CATDS: 0.128634977422559; n = 1"}, "[27]": {"system": "EPHA5", "settings": "read-out: apparent Kd; compound concentrations: 100 nM and 1000 nM (sheet 'Samples'), CATDS: 7.2696381065974702E-2; n = 1"}, "[28]": {"system": "EPHB4", "settings": "read-out: apparent Kd; compound concentrations: 100 nM and 1000 nM (sheet 'Samples'), CATDS: 7.5541211933236804E-2; n = 1"}, "[29]": {"system": "GSK3A", "settings": "read-out: apparent Kd; compound concentrations: 100 nM and 1000 nM (sheet 'Samples'), CATDS: 7.5555777377750599E-2; n = 1"}, "[30]": {"system": "PIK3C3", "settings": "read-out: apparent Kd; compound concentrations: 100 nM and 1000 nM (sheet 'Samples'), CATDS: 0.106578843558364; n = 1"}, "[31]": {"system": "PIK3CB", "settings": "read-out: apparent Kd; compound concentrations: 100 nM and 1000 nM (sheet 'Samples'), CATDS: 0.68027770173125801; n = 1"}, "[32]": {"system": "CLK2", "settings": "read-out: apparent Kd; compound concentrations:100 nM and 1000 nM (sheet 'Samples'); n = 1"}, "[33]": {"system": "MAPK8", "settings": "read-out: apparent Kd; compound concentrations:100 nM and 1000 nM (sheet 'Samples'); n = 1"}, "[34]": {"system": "PTK2B", "settings": "read-out: apparent Kd; compound concentrations:100 nM and 1000 nM (sheet 'Samples'); n = 1"}, "[35]": {"system": "PTK2", "settings": "read-out: apparent Kd; compound concentrations:100 nM and 1000 nM (sheet 'Samples'); n = 1"}, "[36]": {"system": "TTK", "settings": "read-out: apparent Kd; compound concentrations:100 nM and 1000 nM (sheet 'Samples'); n = 1"}, "[37]": {"settings": "compound concentrations:100 nM and 1000 nM (sheet 'Samples')"}}, "note": "Like-named read-outs stand apart in the source and are kept apart here.", "data": [{"smiles": "CCOc1ccccc1CCNC1=NC(=O)/C(=C/c2ccc3ncccc3c2)S1", "note": "[RO4503314-000]", "values": [{"measurement": "potency estimated from few doses", "setting": "[1]; compound concentrations: 100 nM and 1000 nM (sheet 'Samples'), CATDS: 0.17433508542258599", "value": 469, "unit": "nM"}, {"measurement": "potency estimated from few doses", "setting": "[2]; compound concentrations: 100 nM and 1000 nM (sheet 'Samples'), CATDS: 0.16932447657893401", "value": 505, "unit": "nM"}, {"measurement": "potency estimated from few doses", "setting": "[3]", "value": 246, "unit": "nM"}, {"measurement": "potency estimated from few doses", "setting": "[4]", "value": 118, "unit": "nM"}, {"measurement": "potency estimated from few doses", "setting": "[5]", "value": 615, "unit": "nM"}]}, {"smiles": "Nc1c(C(=O)c2cccc(C(O)CO)c2)cnn1-c1ccc(F)cc1", "note": "(stereo not drawn) [RO3200567-000]", "values": [{"measurement": "potency estimated from few doses", "setting": "[6]; CATDS: 0.117624966951351", "value": 1730, "unit": "nM"}, {"measurement": "potency estimated from few doses", "setting": "[7]; CATDS: 0.117960560736162", "value": 1710, "unit": "nM"}, {"measurement": "potency estimated from few doses", "setting": "[8]; CATDS: 0.13650868273140601", "value": 1200, "unit": "nM"}, {"measurement": "potency estimated from few doses", "setting": "[9]; compound concentrations: 100 nM and 1000 nM (sheet 'Samples'), CATDS: 0.12538076296612899", "value": 1460, "unit": "nM"}, {"measurement": "potency estimated from few doses", "setting": "[10]", "value": 285, "unit": "nM"}, {"measurement": "potency estimated from few doses", "setting": "[11]; compound concentrations: 100 nM and 1000 nM (sheet 'Samples'), CATDS: 0.145879794624587", "value": 1040, "unit": "nM"}, {"measurement": "potency estimated from few doses", "setting": "[12]; CATDS: 0.149039092060825", "value": 993, "unit": "nM"}]}, {"smiles": "O=C1NC(=O)C(c2ccc(Cl)cc2)=C1Nc1ccc(O)cc1", "note": "[SB-340867]", "values": [{"measurement": "potency estimated from few doses", "setting": "[13]", "value": 1970, "unit": "nM"}, {"measurement": "potency estimated from few doses", "setting": "[14]", "value": 1720, "unit": "nM"}]}, {"smiles": "Nc1nccc(-c2c(-c3ccc(F)cc3)ncn2C2CCN(CC(F)(F)F)CC2)n1", "note": "[SB-236560]", "values": [{"measurement": "potency estimated from few doses", "setting": "[15]", "value": 168, "unit": "nM"}, {"measurement": "potency estimated from few doses", "setting": "[16]", "value": 514, "unit": "nM"}, {"measurement": "potency estimated from few doses", "setting": "[17]", "value": 41.3, "unit": "nM"}, {"measurement": "potency estimated from few doses", "setting": "[18]", "value": 87.7, "unit": "nM"}, {"measurement": "potency estimated from few doses", "setting": "[19]", "value": 191, "unit": "nM"}, {"measurement": "potency estimated from few doses", "setting": "[20]", "value": 559, "unit": "nM"}, {"measurement": "potency estimated from few doses", "setting": "[21]; compound concentrations: 100 nM and 1000 nM (sheet 'Samples'), CATDS: 4.9775918057440499E-2", "value": 1150, "unit": "nM"}, {"measurement": "potency estimated from few doses", "setting": "[22]", "value": 50, "unit": "nM"}, {"measurement": "potency estimated from few doses", "setting": "[23]; compound concentrations: 100 nM and 1000 nM (sheet 'Samples'), CATDS: 6.3726988892981506E-2", "value": 338, "unit": "nM"}, {"measurement": "potency estimated from few doses", "setting": "[24]", "value": 37.1, "unit": "nM"}, {"measurement": "potency estimated from few doses", "setting": "[25]", "value": 123, "unit": "nM"}, {"measurement": "potency estimated from few doses", "setting": "[26]", "value": 59.8, "unit": "nM"}]}, {"smiles": "O=c1cc(N2CCOCC2)nc2n(Cc3cccc(Cl)c3Cl)ccn12", "note": "[GSK2286295A]", "values": [{"measurement": "potency estimated from few doses", "setting": "[6]; CATDS: 8.4335056049156601E-2", "value": 923, "unit": "nM"}, {"measurement": "potency estimated from few doses", "setting": "[27]", "value": 1360, "unit": "nM"}, {"measurement": "potency estimated from few doses", "setting": "[28]", "value": 1220, "unit": "nM"}, {"measurement": "potency estimated from few doses", "setting": "[7]; CATDS: 9.6102785253179598E-2", "value": 687, "unit": "nM"}, {"measurement": "potency estimated from few doses", "setting": "[8]; CATDS: 7.77606230380051E-2", "value": 1130, "unit": "nM"}, {"measurement": "potency estimated from few doses", "setting": "[9]; compound concentrations: 100 nM and 1000 nM (sheet 'Samples'), CATDS: 7.8204164782115004E-2", "value": 1110, "unit": "nM"}, {"measurement": "potency estimated from few doses", "setting": "[29]", "value": 1220, "unit": "nM"}, {"measurement": "potency estimated from few doses", "setting": "[30]", "value": 554, "unit": "nM"}, {"measurement": "potency estimated from few doses", "setting": "[31]", "value": 21.8, "unit": "nM"}, {"measurement": "potency estimated from few doses", "setting": "[11]; compound concentrations: 100 nM and 1000 nM (sheet 'Samples'), CATDS: 9.2477692433592898E-2", "value": 747, "unit": "nM"}, {"measurement": "potency estimated from few doses", "setting": "[12]; CATDS: 8.9325991753534395E-2", "value": 807, "unit": "nM"}]}, {"smiles": "COc1cc(N2CCN(C(C)C)CC2)ccc1Nc1nc(Nc2ccc(F)cc2C(=O)NC[C@@H](O)CO)c2cc[nH]c2n1", "note": "[GSK1392956A]", "values": [{"measurement": "potency estimated from few doses", "setting": "[1]; [37]", "value": 415, "unit": "nM"}, {"measurement": "potency estimated from few doses", "setting": "[32]", "value": 811, "unit": "nM"}, {"measurement": "potency estimated from few doses", "setting": "[2]; [37]", "value": 684, "unit": "nM"}, {"measurement": "potency estimated from few doses", "setting": "[9]; [37]", "value": 50.4, "unit": "nM"}, {"measurement": "potency estimated from few doses", "setting": "[21]; [37]", "value": 92.1, "unit": "nM"}, {"measurement": "potency estimated from few doses", "setting": "[33]", "value": 140, "unit": "nM"}, {"measurement": "potency estimated from few doses", "setting": "[23]; [37]", "value": 531, "unit": "nM"}, {"measurement": "potency estimated from few doses", "setting": "[34]", "value": 188, "unit": "nM"}, {"measurement": "potency estimated from few doses", "setting": "[35]", "value": 370, "unit": "nM"}, {"measurement": "potency estimated from few doses", "setting": "[11]; [37]", "value": 577, "unit": "nM"}, {"measurement": "potency estimated from few doses", "setting": "[36]", "value": 53, "unit": "nM"}]}]}
